Results filed as inconclusive are left out. Active and inactive are the calls of the source. Unless noted, calls follow the shape of the dose curve; as a rule, active = well fitted curve in the direction sought with a large enough effect; inconclusive = small, poorly fitted or top-dose-only effect, or another doubt; inactive = no such curve, though single readings can be large; an effect the other way counts as inactive or inconclusive.
Key:
[1] = molecular target: Lysosomal acid glucosylceramidase (Homo sapiens) (UniProt P04062); experiment: Glucocerebrosidase-p2 (AID 348; in the data active = potency below about 10 µM; also: potency is read from the fitted curve at half-maximal effect); settings: purified GBA, blue fluorogenic substrate, 40 min
Method in brief: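 Compounds titrated from 0.6 nM upwards against 0.2 nM enzyme in pH 5.9 citric acid/KH2PO4, taurocholate, tween-20; blue fluorogenic substrate 80 uM, 40 min room temperature, stopped and read Ex 365/Em 440 for AC50.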

[2] = NFAT Signaling Pathway (AID 444; active = well fitted curve in either direction with a large enough effect, not every such curve was filed as active;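 also: carbachol stimulus at about its EC50 of 1 µM final; % is scaled to controls: 0 for no effect and ±100 for the full control effect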); settings: Jurkat NFAT-bla M1, carbachol, beta-lactamase ratio, 5 h; at 7.69 µM (top of the series) unless noted
Method in brief: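 Jurkat cells with NFAT-driven β-lactamase reporter and co-expressed M1 receptor, stimulated with carbachol (final 1 uM, ~EC50), compound titration, 5 h at 37 °C. CCF4 loaded 1 h at RT; 460/530 nm ratio gave %activity and AC50.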

[3] = Stat Signaling Pathway (AID 446; active = well fitted curve in either direction with a large enough effect, not every such curve was filed as active;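 also: ME-180 cervical cancer cells given 40 pM IL-6 alongside compound; SIE-controlled beta-lactamase reporter measured as 460/530 nm FRET emission ratio; % is scaled to controls: 0 for no effect and ±100 for the full control effect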); settings: ME-180 SIE beta-lactamase reporter, IL-6 stimulated, 5 h; at 7.69 µM (top of the series) unless noted
Method in brief: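 IL-6/STAT signaling read in ME-180 cells via an SIE beta-lactamase reporter. Stimulus was 40 pM IL-6 (its AC50) for 5 hrs, so both activation and inhibition register.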

[4] = molecular target: Glucocorticoid receptor (Homo sapiens) (UniProt P04150); experiment: GR-GFP Redistribution (AID 450;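 active = compounds whose dose series gives a full or clear partial fitted curve of increased nuclear translocation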; also: potency is read from the fitted curve at half-maximal effect); settings: U2OS GR-GFP nuclear translocation, laser cytometry, 2 h
[5] = molecular target: Glucocorticoid receptor (Homo sapiens) (UniProt P04150); experiment: GR-EFC Redistribution (AID 451; calls by dose curve; also: potency is read from the fitted curve at half-maximal effect); settings: CHO-K1 GR-EFC translocation, beta-gal luminescence, 2 h
Method in brief: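 CHO-K1 cells expressing nuclear EA and GR-ED fragments of b-gal; compounds titrated up to 46 uM final, 2 h at 37 C. GR nuclear translocation read as complemented b-gal luminescence after 1 h RT detection.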

[6] = molecular target: Mitogen-activated protein kinase 10 (Mus musculus) (UniProt Q61831); experiment: JNK3 AlphaScreen Assay (AID 530; active = well fitted curve in either direction with a large enough effect, not every such curve was filed as active;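 also: kinase came from lysate of stimulated human HepG2 cells; signal reports phosphorylation of biotinylated GST-cJun 1-79 at Ser73 with 10 µM ATP; % is scaled to controls: 0 for no effect and ±100 for the full control effect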); settings: JNK3 lysate, c-Jun phosphorylation; series mostly up to 57.1 µM
Method in brief: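 Pre-activated (IL-1β/TNFα) JNK3 in HepG2 lysates phosphorylates biotin-GST-cJun(1-79), 10 uM ATP; anti-phospho-cJun(Ser73) AlphaScreen read at room temperature, pH 7.6 Tris buffer. Compounds pre-incubated 15 min as titrations.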

[7] = qHTS Assay for Identification of Small Molecule Agonists for Hypoxia Response Element Signaling Pathway (AID 914; active = well fitted activation curve with a large enough effect in the signal ratio, with a control signal flat, not every such curve was filed as active; the % refers to the signal ratio; also: potency is read from the fitted curve at half-maximal effect; as to activation: % of control where 0% means no effect); settings: ME-180 HRE-bla reporter, beta-lactamase ratio, CoCl2, 17 h; activation: stronger effect = higher value
Method in brief: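 ME-180 cells carrying an HRE-driven beta-lactamase reporter were treated with compounds in a titration series plus an EC50 level of CoCl2 for 17 h at 37 degrees Celsius; CCF4 readout as the 460nm/530nm ratio gave AC50 values.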

[8] = molecular target: Dual specificity protein kinase CLK4 (Homo sapiens) (UniProt Q9HAZ1); experiment: qHTS Assay for Inhibitors of CDC-like Kinase 4 (Kinase-Glo Assay) (AID 1770); settings: recombinant Clk4, Kinase-Glo ATP depletion luminescence; series mostly up to 66.7 µM; also: nearly all actives have a fitted effect of over 65% in size; also: potency is read from the fitted curve at half-maximal effect
Method in brief: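 Recombinant human Clk4 (25 nM) phosphorylated RS repeat peptide (100 uM) with 1 uM ATP in Tris pH 7.5/MgCl2/EGTA/DTT/Triton buffer for 4.5 h at room temperature. Residual ATP was quantified by Kinase-Glo luciferase luminescence.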

[9] = molecular target: Dual specificity protein kinase CLK4 (Homo sapiens) (UniProt Q9HAZ1); experiment: qHTS Assay for Inhibitors of CDC-like Kinase 4 (ADP-Glo Assay) (AID 1771); settings: recombinant CLK4, ADP-Glo luminescence; series mostly up to 80 µM; also: nearly all actives have a fitted effect of over 70% in size; also: potency is read from the fitted curve at half-maximal effect
Method in brief: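 25 nM Clk4 with 100 uM RS repeat peptide and 1 uM ATP (final) in buffer with 2 mM MgCl2, 0.5 mM EGTA, 2.5 mM DTT, 0.01% Triton X-100; 1 h at room temperature; ADP-Glo luminescence for ADP formed.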

[10] = molecular target: Dual specificity protein kinase CLK4 (Homo sapiens) (UniProt Q9HAZ1); experiment: qHTS Assay for Inhibitors of CDC-like Kinase 4 (ADP-FP Assay) (AID 1795); settings: Transcreener ADP fluorescence polarization; series mostly up to 50 µM; also: nearly all actives have a fitted effect of over 60% in size; also: potency is read from the fitted curve at half-maximal effect
Method in brief: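 Recombinant human Clk4 (6.25 nM) phosphorylated RS repeat peptide (100 uM) with 1 uM ATP in Tris pH 7.5/MgCl2/EGTA/DTT/Triton buffer for one hour. ADP was quantified by Transcreener competitive fluorescence polarization against an ADP calibration curve.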

[11] = molecular target: Ubiquitin carboxyl-terminal hydrolase 1 (Homo sapiens) (UniProt O94782); experiment: Inhibitors of USP1/UAF1: Pilot qHTS (AID 504865); settings: purified USP1/UAF1, Ub-rhodamine cleavage fluorescence; series mostly up to 54.9 µM;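 also: rhodamine fluorescence freed from ubiquitin-rhodamine substrate followed over time; top concentration of the series differs between compounds; % is scaled to controls: 0 for no effect and ±100 for the full control effect; nearly all actives have a fitted effect of over 35% in size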
Method in brief: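 USP1/UAF1 complex (1nM) preincubated with compound 15 min at room temperature, then Ub-Rho substrate (150nM final) added. Fluorescence read kinetically at 480/540 nm, 6 reads every 60 seconds. Buffer: 50mM HEPES pH 7.8, 0.5mM EDTA, 0.1 mg/ml BSA, 1mM TCEP, 0.01% Tween-20.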

[12] = Primary qHTS for small molecule stabilizers of the endoplasmic reticulum resident proteome: Secreted ER Calcium Modulated Protein (SERCaMP) assay (AID 1508630); settings: SH-SY5Y GLuc-SERCaMP (Gaussia luciferase released on ER calcium loss) secretion, thapsigargin, luminescence; series mostly up to 38.4 µM; also: % is scaled to controls: 0 for no effect and ±100 for the full control effect
Method in brief: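 GLuc-SERCaMP-expressing SH-SY5Y cells, pretreated 16 h with compound, are challenged with thapsigargin to empty ER calcium stores; after 4 h, coelenterazine is added directly to the medium and luminescence is imaged.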

[13] = molecular target: 3',5'-cyclic-AMP phosphodiesterase 4B (Homo sapiens) (UniProt Q07343); experiment: qHTS Assay for Inhibitors of PDE-IV (AID 607; active = well fitted activation curve with a large enough effect in the main read-out, with a control signal flat, not every such curve was filed as active; also: % of control where 0% means no effect); settings: HEK293 ACTOne CNG channel cells, membrane potential fluorescence; series mostly up to 22.9 µM
Method in brief: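 Live HEK293 cells with a modified cyclic nucleotide-gated (CNG) channel report intracellular cAMP via membrane-potential dye fluorescence (ex 535/em 590 nm). Endogenous PDE-IV was targeted. Compounds were tested at up to 22.9 uM final; RO 20-1724 100 uM served as control.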

[14] = molecular target: Cytochrome P450 3A4 (Homo sapiens) (UniProt P08684); experiment: qHTS Assay for Activators of Cytochrome P450 3A4 (AID 885); settings: recombinant CYP3A4, Luciferin-PPXE luminescence, 60 min; series mostly up to 57.1 µM; also: nearly all actives have a fitted effect of over 65% in size; also: potency is read from the fitted curve at half-maximal effect
Method in brief: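 Quantitative HTS format: compounds preincubated with 20nM human CYP3A4 and Luciferin-PPXE substrate at KM, reaction started by NADPH regeneration, stopped after 60 min, luciferase luminescence read 20 min later.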

[15] = molecular target: Cytochrome P450 1A2 (Homo sapiens) (UniProt P05177); experiment: p450-cyp1a2 (AID 410; calls by dose curve; also: potency is read from the fitted curve at half-maximal effect); settings: recombinant CYP1A2, luciferin-ME demethylation, luminescence; series mostly up to 57 µM
Method in brief: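 20nM CYP1A2 with 100uM Luciferin-ME (at Km) in 100mM KPO4; compound preincubated 10 min, NADPH regeneration added, 60 min at room temperature. Luciferin quantified by luminescence after detection reagent; normalized to 57 uM furafylline.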

[16] = molecular target: Cytochrome P450 3A4 (Homo sapiens) (UniProt P08684); experiment: qHTS Assay for Inhibitors and Substrates of Cytochrome P450 3A4 (AID 884); settings: recombinant CYP3A4, Luciferin-PPXE luminescence; series mostly up to 57.1 µM; also: nearly all actives have a fitted effect of over 50% in size; also: potency is read from the fitted curve at half-maximal effect
Method in brief: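 20 nM human CYP3A4 with 25 uM Luciferin-PPXE (at KM) in 200 mM KPO4, preincubated 10 min with compound; NADPH regeneration started a 60 min RT reaction. Luciferin detected by luminescence, normalized to 57 uM ketoconazole as full inhibition.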

[17] = molecular target: Cytochrome P450 2C9 (Homo sapiens) (UniProt P11712); experiment: qHTS Assay for Inhibitors and Substrates of Cytochrome P450 2C9 (AID 883); settings: recombinant CYP2C9, luciferin-H luminescence, 60 min; series mostly up to 57.1 µM; also: potency is read from the fitted curve at half-maximal effect; nearly all actives have a fitted effect of over 60% in size
Method in brief: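 Signal: luciferase luminescence reporting luciferin produced by CYP2C9. Conditions: 10nM enzyme, Luciferin-H 100uM at KM, 25mM KPO4, 37C, 60 min NADPH-driven reaction. Reference: 57uM sulphaphenazole as 100% inhibition.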

Sequence of 3',5'-cyclic-AMP phosphodiesterase 4B (Homo sapiens) (Q07343 whole entry, looked up): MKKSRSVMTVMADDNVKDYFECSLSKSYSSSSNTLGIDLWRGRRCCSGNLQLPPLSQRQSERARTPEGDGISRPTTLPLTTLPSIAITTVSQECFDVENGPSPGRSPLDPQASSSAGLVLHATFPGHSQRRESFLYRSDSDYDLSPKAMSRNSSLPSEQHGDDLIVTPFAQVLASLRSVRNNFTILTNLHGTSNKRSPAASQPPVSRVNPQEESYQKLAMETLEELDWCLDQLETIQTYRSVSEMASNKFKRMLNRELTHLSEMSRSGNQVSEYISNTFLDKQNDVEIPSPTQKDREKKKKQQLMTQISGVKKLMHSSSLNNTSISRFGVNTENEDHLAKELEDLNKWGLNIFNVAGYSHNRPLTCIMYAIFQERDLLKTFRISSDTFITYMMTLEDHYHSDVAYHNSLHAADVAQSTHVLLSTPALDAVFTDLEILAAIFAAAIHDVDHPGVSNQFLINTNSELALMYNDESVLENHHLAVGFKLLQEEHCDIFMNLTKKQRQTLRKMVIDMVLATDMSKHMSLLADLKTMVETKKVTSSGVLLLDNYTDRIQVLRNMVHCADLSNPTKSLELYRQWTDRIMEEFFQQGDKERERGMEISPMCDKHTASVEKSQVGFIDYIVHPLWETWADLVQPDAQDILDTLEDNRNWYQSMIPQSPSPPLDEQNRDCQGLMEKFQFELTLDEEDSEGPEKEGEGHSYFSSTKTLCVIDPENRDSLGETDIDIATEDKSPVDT
Sequence of Ubiquitin carboxyl-terminal hydrolase 1 (Homo sapiens) (O94782 whole entry, looked up): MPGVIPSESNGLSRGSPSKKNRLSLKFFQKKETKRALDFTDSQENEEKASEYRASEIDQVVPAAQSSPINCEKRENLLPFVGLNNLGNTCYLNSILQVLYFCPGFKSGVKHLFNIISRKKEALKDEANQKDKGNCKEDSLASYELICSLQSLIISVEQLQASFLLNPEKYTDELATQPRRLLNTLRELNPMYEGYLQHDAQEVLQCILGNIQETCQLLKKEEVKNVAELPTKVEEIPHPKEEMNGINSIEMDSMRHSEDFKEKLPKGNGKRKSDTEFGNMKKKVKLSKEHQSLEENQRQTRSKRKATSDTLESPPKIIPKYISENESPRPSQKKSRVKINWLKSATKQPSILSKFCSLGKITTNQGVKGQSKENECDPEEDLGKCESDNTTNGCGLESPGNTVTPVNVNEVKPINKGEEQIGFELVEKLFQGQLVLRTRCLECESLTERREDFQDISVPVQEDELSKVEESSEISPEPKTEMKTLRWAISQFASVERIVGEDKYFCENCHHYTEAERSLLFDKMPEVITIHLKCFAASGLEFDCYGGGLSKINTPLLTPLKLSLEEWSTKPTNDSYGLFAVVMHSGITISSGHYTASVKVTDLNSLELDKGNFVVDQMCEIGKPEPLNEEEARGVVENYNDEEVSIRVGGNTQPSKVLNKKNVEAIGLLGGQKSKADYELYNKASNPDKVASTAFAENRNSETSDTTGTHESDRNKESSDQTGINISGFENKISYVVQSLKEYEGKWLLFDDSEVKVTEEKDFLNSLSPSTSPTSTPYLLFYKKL
Sequence of Lysosomal acid glucosylceramidase (Homo sapiens) (P04062 whole entry, looked up): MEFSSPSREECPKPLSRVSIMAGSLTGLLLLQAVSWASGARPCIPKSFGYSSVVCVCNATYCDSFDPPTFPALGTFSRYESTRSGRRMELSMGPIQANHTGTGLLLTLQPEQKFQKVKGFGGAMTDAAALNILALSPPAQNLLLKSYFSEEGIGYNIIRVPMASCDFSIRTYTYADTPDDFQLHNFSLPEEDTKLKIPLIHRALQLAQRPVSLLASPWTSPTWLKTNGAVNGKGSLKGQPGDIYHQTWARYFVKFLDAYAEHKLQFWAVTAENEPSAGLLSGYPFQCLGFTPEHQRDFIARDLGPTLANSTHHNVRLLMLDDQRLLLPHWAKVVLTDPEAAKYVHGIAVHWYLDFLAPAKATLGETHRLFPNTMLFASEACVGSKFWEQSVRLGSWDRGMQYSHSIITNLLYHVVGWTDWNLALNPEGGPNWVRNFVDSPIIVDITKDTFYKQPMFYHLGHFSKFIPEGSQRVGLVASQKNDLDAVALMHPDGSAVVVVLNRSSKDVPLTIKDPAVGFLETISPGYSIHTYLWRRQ
Sequence of Glucocorticoid receptor (Homo sapiens) (P04150 whole entry, looked up, the tested form may be a part): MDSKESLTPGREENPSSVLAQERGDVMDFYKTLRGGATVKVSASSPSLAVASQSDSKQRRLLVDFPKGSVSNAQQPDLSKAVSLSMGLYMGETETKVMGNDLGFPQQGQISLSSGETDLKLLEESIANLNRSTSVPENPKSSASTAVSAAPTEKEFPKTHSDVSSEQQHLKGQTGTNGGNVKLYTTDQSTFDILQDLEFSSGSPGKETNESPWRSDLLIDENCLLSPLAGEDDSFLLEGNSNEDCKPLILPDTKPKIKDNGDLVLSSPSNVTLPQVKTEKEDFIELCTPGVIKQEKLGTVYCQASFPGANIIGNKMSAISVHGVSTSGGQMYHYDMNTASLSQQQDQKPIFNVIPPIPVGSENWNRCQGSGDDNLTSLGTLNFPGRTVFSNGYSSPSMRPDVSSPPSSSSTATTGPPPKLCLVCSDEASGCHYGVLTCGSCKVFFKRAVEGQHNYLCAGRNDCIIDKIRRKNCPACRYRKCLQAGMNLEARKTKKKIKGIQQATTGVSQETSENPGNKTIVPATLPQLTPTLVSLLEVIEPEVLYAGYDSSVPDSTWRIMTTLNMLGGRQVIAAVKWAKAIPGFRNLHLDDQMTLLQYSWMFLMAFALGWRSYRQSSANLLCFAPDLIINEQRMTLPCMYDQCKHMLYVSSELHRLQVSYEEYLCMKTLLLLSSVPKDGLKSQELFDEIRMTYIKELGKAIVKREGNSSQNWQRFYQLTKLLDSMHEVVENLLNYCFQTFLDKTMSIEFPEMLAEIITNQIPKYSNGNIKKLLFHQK
Sequence of Dual specificity protein kinase CLK4 (Homo sapiens) (Q9HAZ1 whole entry, looked up): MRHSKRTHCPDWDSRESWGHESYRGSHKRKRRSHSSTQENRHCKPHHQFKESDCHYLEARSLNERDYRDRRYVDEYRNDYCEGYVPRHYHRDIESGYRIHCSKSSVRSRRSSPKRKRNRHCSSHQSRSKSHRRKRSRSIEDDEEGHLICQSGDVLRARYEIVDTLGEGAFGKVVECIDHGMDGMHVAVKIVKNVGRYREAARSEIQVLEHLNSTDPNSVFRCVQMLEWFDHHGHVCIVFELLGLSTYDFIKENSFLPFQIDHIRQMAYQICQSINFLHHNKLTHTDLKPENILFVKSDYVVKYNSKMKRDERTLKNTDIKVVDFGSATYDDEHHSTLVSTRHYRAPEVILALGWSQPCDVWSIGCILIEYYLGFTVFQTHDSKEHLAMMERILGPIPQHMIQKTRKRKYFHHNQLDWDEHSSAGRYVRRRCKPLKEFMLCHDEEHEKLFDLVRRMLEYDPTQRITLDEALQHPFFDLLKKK
Sequence of Cytochrome P450 3A4 (Homo sapiens) (P08684 whole entry, looked up): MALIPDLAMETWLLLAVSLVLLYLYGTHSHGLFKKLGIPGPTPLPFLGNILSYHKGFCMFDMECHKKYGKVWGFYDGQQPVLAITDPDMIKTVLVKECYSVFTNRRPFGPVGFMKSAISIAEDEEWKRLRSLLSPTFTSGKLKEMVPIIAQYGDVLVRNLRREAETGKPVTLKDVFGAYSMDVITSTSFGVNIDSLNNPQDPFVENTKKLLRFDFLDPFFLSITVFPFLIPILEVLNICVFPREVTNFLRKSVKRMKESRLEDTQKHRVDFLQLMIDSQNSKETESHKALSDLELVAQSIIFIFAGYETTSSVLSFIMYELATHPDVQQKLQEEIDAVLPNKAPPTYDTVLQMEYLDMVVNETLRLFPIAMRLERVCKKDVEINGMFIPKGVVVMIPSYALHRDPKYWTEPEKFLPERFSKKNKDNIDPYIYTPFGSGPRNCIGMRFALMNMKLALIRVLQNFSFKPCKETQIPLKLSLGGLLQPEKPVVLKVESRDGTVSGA
Sequence of Cytochrome P450 1A2 (Homo sapiens) (P05177 whole entry, looked up): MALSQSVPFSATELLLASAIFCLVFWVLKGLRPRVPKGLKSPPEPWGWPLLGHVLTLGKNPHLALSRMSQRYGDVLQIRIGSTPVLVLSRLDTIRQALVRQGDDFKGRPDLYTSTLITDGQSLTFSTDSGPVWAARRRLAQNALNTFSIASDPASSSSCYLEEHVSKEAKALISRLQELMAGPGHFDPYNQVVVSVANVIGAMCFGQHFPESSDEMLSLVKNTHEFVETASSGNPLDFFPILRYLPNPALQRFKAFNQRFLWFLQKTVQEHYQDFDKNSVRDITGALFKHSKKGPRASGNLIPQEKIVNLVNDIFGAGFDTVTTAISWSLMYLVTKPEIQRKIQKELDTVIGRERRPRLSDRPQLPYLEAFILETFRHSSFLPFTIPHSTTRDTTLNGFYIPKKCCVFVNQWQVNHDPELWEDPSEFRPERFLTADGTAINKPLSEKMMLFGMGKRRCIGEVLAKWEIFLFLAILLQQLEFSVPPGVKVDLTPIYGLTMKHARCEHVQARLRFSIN
Sequence of Cytochrome P450 2C9 (Homo sapiens) (P11712 whole entry, looked up): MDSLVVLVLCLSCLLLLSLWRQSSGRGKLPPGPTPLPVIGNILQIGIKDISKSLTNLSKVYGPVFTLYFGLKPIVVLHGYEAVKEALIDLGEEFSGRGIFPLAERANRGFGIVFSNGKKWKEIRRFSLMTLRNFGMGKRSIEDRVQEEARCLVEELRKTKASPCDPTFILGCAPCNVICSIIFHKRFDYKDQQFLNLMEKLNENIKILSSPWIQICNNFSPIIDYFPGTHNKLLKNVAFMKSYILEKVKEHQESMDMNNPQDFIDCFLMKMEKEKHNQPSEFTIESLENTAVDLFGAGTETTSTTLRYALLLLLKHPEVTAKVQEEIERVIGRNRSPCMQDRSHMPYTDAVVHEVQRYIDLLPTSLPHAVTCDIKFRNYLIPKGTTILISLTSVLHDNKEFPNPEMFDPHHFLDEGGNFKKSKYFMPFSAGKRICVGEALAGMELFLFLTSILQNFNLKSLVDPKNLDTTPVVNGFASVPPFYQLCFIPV

COc1ccc(CNc2ccnc(-c3ccoc3)n2)c(OC)c1
inactive: Potency [1] > 11.4 µM | activity change, negative = inhibition [2] 8.22% | activity, negative = inhibition [3] 10.4% | Potency [4] > 46 µM | Potency [5] > 46 µM | Potency [6] | activation [7] 16.3% | Potency [8] | Potency [9] | Potency [10] | Potency [11] | outcome [12]

COc1ccc(-c2nc3cnc(OCc4ccccc4)nc3n(CCC#N)c2=O)cc1
inactive: Potency [1] > 11.4 µM | Potency [4] > 9.22 µM | Potency [5] > 46 µM | Potency [6] | Potency [13] | Potency [14] | Potency [8] | Potency [9] | Potency [10] | Potency [11] | outcome [12]

Cn1cc(-c2nc3cnc(OCc4ccccc4)nc3n(CCC#N)c2=O)c2ccccc21
inactive: Potency [1] > 11.4 µM | activity change, negative = inhibition [2] 9.29% | activity, negative = inhibition [3] 27.1% | Potency [4] > 46 µM | Potency [5] > 46 µM | Potency [6] | Potency [13] | Potency [8] | Potency [9] | Potency [10] | Potency [11] | outcome [12]

CS(=O)(=O)Nc1cccc(-c2ccc3ncnc(NCc4cccs4)c3c2)c1
active: Potency [15] 0.0794 µM | Potency [16] 3.16 µM | Potency [8] 7.94 µM | Potency [9] 7.94 µM | Potency [10] 5.01 µM
inactive: Potency [1] > 11.4 µM | activity, negative = inhibition [3] -2.34% | Potency [4] > 46 µM | Potency [5] > 46 µM | Potency [6] | Potency [14] | Potency [11] | outcome [12]

CN(C)c1ncc2nc(-c3ccccc3)c(=O)n(CCc3ccccc3)c2n1
active: Potency [15] 20 µM | Potency [17] 0.631 µM | Potency [7] 3.16 µM
inactive: Potency [1] > 11.4 µM | Potency [4] > 9.22 µM | Potency [5] > 46 µM | Potency [13] | Potency [8] | Potency [9] | Potency [10] | outcome [12]

CN1CCN(c2ncc3nc(-c4ccc(Cl)cc4)c(=O)n(C)c3n2)CC1
inactive: Potency [1] > 11.4 µM | Potency [4] > 9.22 µM | Potency [5] > 46 µM | Potency [6] | Potency [13] | Potency [16] | Potency [8] | Potency [9] | Potency [10] | Potency [11] | outcome [12]
active: Potency [14] 12.6 µM | Potency [7] 3.16 µM

O=c1c(-c2ccc(F)cc2)nc2cnc(Oc3cccc(Cl)c3)nc2n1C[C@H]1CCCO1
inactive: Potency [1] > 11.4 µM | activity change, negative = inhibition [2] -18.3% | activity, negative = inhibition [3] -26% | Potency [4] > 9.22 µM | Potency [5] > 46 µM | Potency [6] | Potency [13] | Potency [14] | Potency [8] | Potency [9] | Potency [10] | Potency [11] | outcome [12]

— PubChem BioAssay (NCATS)
